# Laboratory results as given in the supplement of paper PMC6411743.
# ± gives the standard deviation of the averaged measurements. Of roughly 6,500 targets only a part is listed; those with the largest changes were picked by preference.
# How the values were obtained:
# Test in all cases: NP40-soluble protein abundance relative to vehicle (solubility fold change) (ratio); higher = more soluble protein in presence of ATP
# DDX50 = target: T1, DDX50 (UniProt Q9BQ39)
# T1 sequence (whole entry): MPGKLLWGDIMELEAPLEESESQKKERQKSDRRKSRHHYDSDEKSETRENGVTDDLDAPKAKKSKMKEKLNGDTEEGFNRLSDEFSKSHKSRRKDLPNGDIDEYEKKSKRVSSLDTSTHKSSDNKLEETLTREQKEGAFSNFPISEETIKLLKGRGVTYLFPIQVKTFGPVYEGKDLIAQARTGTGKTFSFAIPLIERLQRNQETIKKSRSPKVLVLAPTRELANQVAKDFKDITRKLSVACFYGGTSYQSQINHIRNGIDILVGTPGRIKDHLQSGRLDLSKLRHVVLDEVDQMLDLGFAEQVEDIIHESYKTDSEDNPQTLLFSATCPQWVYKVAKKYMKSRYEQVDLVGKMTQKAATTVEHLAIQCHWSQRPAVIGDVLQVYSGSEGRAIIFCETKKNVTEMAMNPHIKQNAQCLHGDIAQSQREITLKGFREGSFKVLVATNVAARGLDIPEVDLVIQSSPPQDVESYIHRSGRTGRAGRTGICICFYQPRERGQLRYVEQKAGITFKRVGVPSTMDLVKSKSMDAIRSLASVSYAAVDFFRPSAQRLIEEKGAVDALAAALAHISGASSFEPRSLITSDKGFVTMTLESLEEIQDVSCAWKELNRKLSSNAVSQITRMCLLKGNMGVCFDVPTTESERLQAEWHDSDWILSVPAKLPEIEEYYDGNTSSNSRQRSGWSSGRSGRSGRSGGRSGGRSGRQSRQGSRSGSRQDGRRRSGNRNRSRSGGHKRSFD
# Procedure, shortened: (§1)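 Each value is a fold change relative to the detergent-processed vehicle, calculated per replicate from vsn-normalised intensities. Jurkat crude lysate received eight concentrations (0.1 to 10 mM) for 10 min at room temperature and 3 min at 37 °C, then was solubilised in 0.8% NP40 with benzonase (60 min, 4 °C). The ultracentrifuged supernatant was TMT-labelled and run by LC-MS/MS in three independent experiments.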
# PINX1 = target: T2, PINX1 (UniProt Q96BK5)
# T2 sequence (whole entry): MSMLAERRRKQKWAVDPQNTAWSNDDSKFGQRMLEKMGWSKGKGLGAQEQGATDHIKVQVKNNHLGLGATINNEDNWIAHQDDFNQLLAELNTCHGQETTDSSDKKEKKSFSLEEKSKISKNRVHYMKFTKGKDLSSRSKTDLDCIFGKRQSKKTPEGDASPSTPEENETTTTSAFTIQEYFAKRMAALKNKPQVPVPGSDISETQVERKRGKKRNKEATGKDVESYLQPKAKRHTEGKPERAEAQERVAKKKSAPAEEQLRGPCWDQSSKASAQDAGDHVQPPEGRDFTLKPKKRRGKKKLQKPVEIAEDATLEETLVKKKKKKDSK
# Procedure, shortened: as §1
# [1] = target: T3, UniProt Q969F9|Q969F9-2|G5E9V4
# T3 sequence (whole entry): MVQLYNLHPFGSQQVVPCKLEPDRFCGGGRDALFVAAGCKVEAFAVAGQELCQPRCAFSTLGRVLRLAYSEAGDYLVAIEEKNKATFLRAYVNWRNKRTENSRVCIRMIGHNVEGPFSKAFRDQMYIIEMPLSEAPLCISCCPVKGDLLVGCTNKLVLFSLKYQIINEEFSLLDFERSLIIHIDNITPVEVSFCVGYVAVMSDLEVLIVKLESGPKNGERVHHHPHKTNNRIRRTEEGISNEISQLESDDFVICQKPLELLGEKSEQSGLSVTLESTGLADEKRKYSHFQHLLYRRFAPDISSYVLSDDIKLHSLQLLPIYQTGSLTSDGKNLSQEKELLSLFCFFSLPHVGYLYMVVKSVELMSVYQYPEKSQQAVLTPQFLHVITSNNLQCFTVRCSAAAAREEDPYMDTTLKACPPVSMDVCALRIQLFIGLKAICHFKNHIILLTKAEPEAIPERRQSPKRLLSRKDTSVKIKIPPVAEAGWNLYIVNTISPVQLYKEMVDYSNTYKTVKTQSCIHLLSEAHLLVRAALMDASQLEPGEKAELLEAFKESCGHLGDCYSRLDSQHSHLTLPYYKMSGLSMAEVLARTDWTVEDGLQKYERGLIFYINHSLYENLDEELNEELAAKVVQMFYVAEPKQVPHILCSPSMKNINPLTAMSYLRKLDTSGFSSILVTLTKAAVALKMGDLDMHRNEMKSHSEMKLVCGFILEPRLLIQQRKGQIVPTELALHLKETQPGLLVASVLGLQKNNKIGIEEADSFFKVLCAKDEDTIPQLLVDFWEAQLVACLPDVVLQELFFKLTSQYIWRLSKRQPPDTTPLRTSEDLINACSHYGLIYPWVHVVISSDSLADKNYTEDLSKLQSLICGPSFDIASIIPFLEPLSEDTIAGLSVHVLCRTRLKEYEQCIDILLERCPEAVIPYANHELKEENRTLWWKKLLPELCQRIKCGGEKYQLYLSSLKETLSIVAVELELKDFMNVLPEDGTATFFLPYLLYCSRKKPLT
# Procedure, shortened: as §1
# UniProt Q96G25|Q96G25-2 = target: T4, UniProt Q96G25|Q96G25-2
# T4 sequence (whole entry): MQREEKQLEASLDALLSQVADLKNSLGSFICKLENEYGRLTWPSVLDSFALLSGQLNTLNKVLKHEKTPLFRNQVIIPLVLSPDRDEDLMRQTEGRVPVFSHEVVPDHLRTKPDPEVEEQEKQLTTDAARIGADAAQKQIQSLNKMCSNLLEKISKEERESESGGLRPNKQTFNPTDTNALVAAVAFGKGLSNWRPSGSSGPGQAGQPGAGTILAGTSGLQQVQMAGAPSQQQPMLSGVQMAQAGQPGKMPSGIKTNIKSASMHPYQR
# Procedure, shortened: as §1
# UniProt Q9BUA3 = target: T5, UniProt Q9BUA3
# T5 sequence (whole entry): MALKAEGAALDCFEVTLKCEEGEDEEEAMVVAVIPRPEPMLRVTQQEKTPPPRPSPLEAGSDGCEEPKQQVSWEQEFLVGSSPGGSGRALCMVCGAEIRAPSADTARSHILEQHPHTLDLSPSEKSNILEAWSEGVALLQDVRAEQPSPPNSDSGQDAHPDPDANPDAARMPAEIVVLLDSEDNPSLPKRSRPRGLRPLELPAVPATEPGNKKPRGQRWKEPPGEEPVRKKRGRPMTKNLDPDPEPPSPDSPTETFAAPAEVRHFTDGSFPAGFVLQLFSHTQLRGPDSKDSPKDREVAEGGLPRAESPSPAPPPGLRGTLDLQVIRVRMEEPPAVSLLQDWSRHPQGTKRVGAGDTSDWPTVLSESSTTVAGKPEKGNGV
# Procedure, shortened: as §1
# UniProt Q9H993 = target: T6, UniProt Q9H993
# T6 sequence (whole entry): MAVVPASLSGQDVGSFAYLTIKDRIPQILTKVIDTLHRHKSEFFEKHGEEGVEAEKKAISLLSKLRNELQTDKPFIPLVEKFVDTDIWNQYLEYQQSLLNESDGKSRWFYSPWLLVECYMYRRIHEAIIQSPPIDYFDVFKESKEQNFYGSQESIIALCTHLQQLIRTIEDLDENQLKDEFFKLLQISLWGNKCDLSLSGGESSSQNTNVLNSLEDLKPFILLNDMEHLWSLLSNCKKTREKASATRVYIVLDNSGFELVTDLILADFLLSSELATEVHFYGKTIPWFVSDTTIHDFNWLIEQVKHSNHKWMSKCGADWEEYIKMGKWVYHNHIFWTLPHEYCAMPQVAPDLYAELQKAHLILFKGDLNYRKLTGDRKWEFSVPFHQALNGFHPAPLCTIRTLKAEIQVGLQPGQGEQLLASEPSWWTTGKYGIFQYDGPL
# Procedure, shortened: as §1
# VRK1 = target: T7, VRK1 (UniProt Q99986)
# T7 sequence (whole entry): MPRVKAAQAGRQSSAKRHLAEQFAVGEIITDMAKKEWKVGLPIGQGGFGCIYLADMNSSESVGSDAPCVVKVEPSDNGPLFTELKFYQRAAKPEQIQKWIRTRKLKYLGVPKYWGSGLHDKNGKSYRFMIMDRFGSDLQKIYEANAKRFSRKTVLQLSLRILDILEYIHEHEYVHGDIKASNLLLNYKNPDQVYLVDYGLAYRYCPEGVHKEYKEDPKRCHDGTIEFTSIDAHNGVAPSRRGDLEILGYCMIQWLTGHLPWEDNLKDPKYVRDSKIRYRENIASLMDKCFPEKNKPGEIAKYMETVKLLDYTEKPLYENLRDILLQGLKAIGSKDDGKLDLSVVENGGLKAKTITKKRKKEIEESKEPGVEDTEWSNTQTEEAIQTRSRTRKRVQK
# Procedure, shortened: as §1
smiles,measurement,setting,value
Nc1ncnc2c1ncn2[C@@H]1O[C@H](COP(=O)(O)OP(=O)(O)OP(=O)(O)O)[C@@H](O)[C@H]1O [adenosine triphosphate],NP40-soluble protein abundance,DDX50; concentration: 1mM,1.35 ± 0.086
same,NP40-soluble protein abundance,DDX50; concentration: 2mM,1.67 ± 0.17
same,NP40-soluble protein abundance,DDX50; concentration: 4mM,2.19 ± 0.26
same,NP40-soluble protein abundance,DDX50; concentration: 6mM,2.88 ± 0.35
same,NP40-soluble protein abundance,DDX50; concentration: 8mM,3.54 ± 0.54
same,NP40-soluble protein abundance,DDX50; concentration: 10mM,4.32 ± 0.63
same,NP40-soluble protein abundance,PINX1; concentration: 1mM,1.52 ± 0.023
same,NP40-soluble protein abundance,PINX1; concentration: 2mM,1.64 ± 0.086
same,NP40-soluble protein abundance,PINX1; concentration: 4mM,1.78 ± 0.11
same,NP40-soluble protein abundance,PINX1; concentration: 6mM,1.95 ± 0.1
same,NP40-soluble protein abundance,PINX1; concentration: 8mM,1.91 ± 0.13
same,NP40-soluble protein abundance,PINX1; concentration: 10mM,2.03 ± 0.14
same,NP40-soluble protein abundance,[1]; concentration: 1mM,1.07 ± 0.16
same,NP40-soluble protein abundance,[1]; concentration: 2mM,1.11 ± 0.22
same,NP40-soluble protein abundance,[1]; concentration: 4mM,1.05 ± 0.26
same,NP40-soluble protein abundance,[1]; concentration: 6mM,1.05 ± 0.15
same,NP40-soluble protein abundance,[1]; concentration: 8mM,0.905 ± 0.044
same,NP40-soluble protein abundance,[1]; concentration: 10mM,0.962 ± 0.11
same,NP40-soluble protein abundance,UniProt Q96G25|Q96G25-2; concentration: 1mM,1 ± 0.11
same,NP40-soluble protein abundance,UniProt Q96G25|Q96G25-2; concentration: 2mM,0.976 ± 0.074
same,NP40-soluble protein abundance,UniProt Q96G25|Q96G25-2; concentration: 4mM,1.06 ± 0.035
same,NP40-soluble protein abundance,UniProt Q96G25|Q96G25-2; concentration: 6mM,1.07 ± 0.11
same,NP40-soluble protein abundance,UniProt Q96G25|Q96G25-2; concentration: 8mM,0.993 ± 0.039
same,NP40-soluble protein abundance,UniProt Q96G25|Q96G25-2; concentration: 10mM,0.965 ± 0.1
same,NP40-soluble protein abundance,UniProt Q9BUA3; concentration: 1mM,1.02 ± 0.11
same,NP40-soluble protein abundance,UniProt Q9BUA3; concentration: 2mM,1.03 ± 0.09
same,NP40-soluble protein abundance,UniProt Q9BUA3; concentration: 4mM,1.03 ± 0.082
same,NP40-soluble protein abundance,UniProt Q9BUA3; concentration: 6mM,1.04 ± 0.12
same,NP40-soluble protein abundance,UniProt Q9BUA3; concentration: 8mM,0.992 ± 0.08
same,NP40-soluble protein abundance,UniProt Q9BUA3; concentration: 10mM,1 ± 0.019
same,NP40-soluble protein abundance,UniProt Q9H993; concentration: 1mM,1.08 ± 0.068
same,NP40-soluble protein abundance,UniProt Q9H993; concentration: 2mM,1.05 ± 0.06
same,NP40-soluble protein abundance,UniProt Q9H993; concentration: 4mM,1.02 ± 0.039
same,NP40-soluble protein abundance,UniProt Q9H993; concentration: 6mM,0.991 ± 0.072
same,NP40-soluble protein abundance,UniProt Q9H993; concentration: 8mM,1.04 ± 0.047
same,NP40-soluble protein abundance,UniProt Q9H993; concentration: 10mM,1.01 ± 0.053
same,NP40-soluble protein abundance,VRK1; concentration: 1mM,1.39 ± 0.026
same,NP40-soluble protein abundance,VRK1; concentration: 2mM,1.43 ± 0.021
same,NP40-soluble protein abundance,VRK1; concentration: 4mM,1.44 ± 0.039
same,NP40-soluble protein abundance,VRK1; concentration: 6mM,1.51 ± 0.057
same,NP40-soluble protein abundance,VRK1; concentration: 8mM,1.52 ± 0.031
same,NP40-soluble protein abundance,VRK1; concentration: 10mM,1.48 ± 0.063
